Several values for one entry are separate records, joined by “and”; a condition that tells them apart may be missing. Equal entries are not always repeated. Activity calls are given as the source filed them.
How the values were obtained:
[1] = compounds binding Alexa647 anti-His antibody – biochemical, small-molecule microarray, 635 nm fluorescence, artefact control for SMM control protein annotation, primary screen (AID 1128); conditions: higher = more signal;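 also: score merges feature fluorescence with signal-to-noise for each printed compound spot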
[2] = test system: Human papillomavirus type 1a E7 protein (residues 1-88); test: HPV1a E7 small-molecule binders, primary screen, biochemical, small-molecule microarray, residues 1-88, 635 nm (AID 1129); conditions: small-molecule microarray binding, fluorescence 635 nm; higher = more signal
[3] = biological target: Focal adhesion kinase 1 (Homo sapiens) (UniProt Q05397); test: PTK2 protein binding on printed compound slides – biochemical, small-molecule microarray, 635/667 nm fluorescence, BSA, DTT, primary screen (AID 1130); conditions: 635 nm fluorescence, higher = more signal;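 also: composite of spot emission at 667 nm and signal to noise over triplicate slides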
Chain of Focal adhesion kinase 1 (Homo sapiens) (Q05397 whole entry, looked up): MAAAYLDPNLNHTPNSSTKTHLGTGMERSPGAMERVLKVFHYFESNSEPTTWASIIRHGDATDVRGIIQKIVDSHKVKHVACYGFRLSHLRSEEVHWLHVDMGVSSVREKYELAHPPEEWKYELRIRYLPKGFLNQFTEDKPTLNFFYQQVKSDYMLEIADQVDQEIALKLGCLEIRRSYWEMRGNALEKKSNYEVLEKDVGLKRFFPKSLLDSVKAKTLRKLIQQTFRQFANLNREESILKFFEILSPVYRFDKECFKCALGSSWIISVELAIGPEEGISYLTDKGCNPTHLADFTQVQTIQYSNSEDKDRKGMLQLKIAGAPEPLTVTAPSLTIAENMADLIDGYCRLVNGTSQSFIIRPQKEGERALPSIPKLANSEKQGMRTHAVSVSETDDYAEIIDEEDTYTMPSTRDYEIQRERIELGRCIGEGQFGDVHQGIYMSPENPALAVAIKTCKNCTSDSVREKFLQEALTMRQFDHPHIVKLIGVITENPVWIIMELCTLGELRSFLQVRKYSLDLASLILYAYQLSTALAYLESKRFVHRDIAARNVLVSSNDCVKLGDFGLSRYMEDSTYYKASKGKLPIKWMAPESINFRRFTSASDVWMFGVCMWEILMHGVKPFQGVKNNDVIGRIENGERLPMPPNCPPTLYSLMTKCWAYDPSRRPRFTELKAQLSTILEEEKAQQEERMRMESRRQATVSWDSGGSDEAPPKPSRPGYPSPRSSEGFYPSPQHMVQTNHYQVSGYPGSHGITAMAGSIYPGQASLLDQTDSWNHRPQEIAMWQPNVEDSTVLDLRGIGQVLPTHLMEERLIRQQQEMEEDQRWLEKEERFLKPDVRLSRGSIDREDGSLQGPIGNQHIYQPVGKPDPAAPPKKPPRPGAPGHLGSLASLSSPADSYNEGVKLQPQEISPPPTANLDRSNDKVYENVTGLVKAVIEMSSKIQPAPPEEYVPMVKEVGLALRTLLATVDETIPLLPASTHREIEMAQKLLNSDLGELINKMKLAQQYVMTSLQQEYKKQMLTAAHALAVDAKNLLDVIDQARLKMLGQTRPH

[4] = test system: Fibrinogen (Alexa647-labelled); test: Alexa647-fibrinogen binding to printed small molecules – biochemical, small-molecule microarray, 635/667 nm fluorescence, artefact control for SMM control-protein annotation, profiling panel (AID 1131); conditions: fibrinogen-A647 binding fluorescence, higher = more signal;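 also: z-score merges 667 nm fluorescence with per-spot signal-to-noise over triplicate slides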
[5] = biological target: Follistatin (Homo sapiens) (UniProt P19883); test: FST protein binding to printed compounds – biochemical, small-molecule microarray, 635/667 nm fluorescence, primary screen (AID 1132); conditions: 635 nm fluorescence, higher = more signal
Chain of Follistatin (Homo sapiens) (P19883 whole entry, looked up): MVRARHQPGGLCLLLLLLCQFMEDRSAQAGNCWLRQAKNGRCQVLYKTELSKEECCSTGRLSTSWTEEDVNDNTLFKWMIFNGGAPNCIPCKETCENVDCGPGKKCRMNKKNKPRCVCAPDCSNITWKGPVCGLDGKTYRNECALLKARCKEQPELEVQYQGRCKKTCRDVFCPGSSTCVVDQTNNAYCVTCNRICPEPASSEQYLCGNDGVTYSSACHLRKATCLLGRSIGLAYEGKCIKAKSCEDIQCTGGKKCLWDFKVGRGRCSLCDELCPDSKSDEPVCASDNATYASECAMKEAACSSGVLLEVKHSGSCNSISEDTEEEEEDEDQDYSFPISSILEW

[6] = biological target: Fibroblast growth factor 2 (Homo sapiens) (UniProt P09038); test: basic fibroblast growth factor binding to printed compounds – biochemical, small-molecule microarray, 635/667 nm fluorescence, primary screen (AID 1133); conditions: FGF2, fluorescence 635/667, higher = more signal
Chain of Fibroblast growth factor 2 (Homo sapiens) (P09038 whole entry, looked up): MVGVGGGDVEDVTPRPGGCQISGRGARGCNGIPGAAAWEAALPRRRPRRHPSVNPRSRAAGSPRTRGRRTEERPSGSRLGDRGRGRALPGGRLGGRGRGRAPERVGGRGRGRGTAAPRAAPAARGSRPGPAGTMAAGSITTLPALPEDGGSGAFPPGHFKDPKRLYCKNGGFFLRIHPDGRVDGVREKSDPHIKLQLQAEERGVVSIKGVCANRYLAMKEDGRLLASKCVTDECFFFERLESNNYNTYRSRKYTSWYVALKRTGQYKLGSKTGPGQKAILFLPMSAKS

[7] = JC-1 mitochondrial potential readout, lung cancer cells – cell-based, A549, JC-1 fluorescence, basal, 24 h, 100 nL, profiling panel (AID 1138); conditions: higher = more signal;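 also: A549 lung adenocarcinoma cells under basal conditions with no added stimulus; test concentration not given here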
Lefty1 = Lefty1 protein binding to printed compounds – biochemical, small-molecule microarray, 635/667 nm fluorescence, primary screen (AID 1139); conditions: fluorescence 635/667, higher = more signal
[8] = test system: wheat germ agglutinin (Triticum aestivum), Alexa647-labelled; test: Alexa647-WGA lectin binding to printed small molecules – biochemical, small-molecule microarray, 635/667 nm fluorescence, artefact control for SMM control-protein annotation, profiling panel (AID 1140); conditions: WGA-A647 binding, 635 nm fluorescence, higher = more signal;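 also: score merges 667 nm feature emission with signal to noise over triplicate slides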
[9] = biological target: Luciferin 4-monooxygenase (Photinus pyralis) (UniProt P08659); test: inhibition of purified Photinus pyralis luciferase – biochemical, luminescence, purified enzyme, 2006 set, primary screen (AID 1141); conditions: purified firefly luciferase, SteadyGlo luminescence, 30 min; higher = more signal, called active from +8 up or from −8 down;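 also: cell-free assay with purified firefly luciferase at 100 ng per well in PBS; test concentration not given here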
Chain of Luciferin 4-monooxygenase (Photinus pyralis) (P08659 whole entry, looked up): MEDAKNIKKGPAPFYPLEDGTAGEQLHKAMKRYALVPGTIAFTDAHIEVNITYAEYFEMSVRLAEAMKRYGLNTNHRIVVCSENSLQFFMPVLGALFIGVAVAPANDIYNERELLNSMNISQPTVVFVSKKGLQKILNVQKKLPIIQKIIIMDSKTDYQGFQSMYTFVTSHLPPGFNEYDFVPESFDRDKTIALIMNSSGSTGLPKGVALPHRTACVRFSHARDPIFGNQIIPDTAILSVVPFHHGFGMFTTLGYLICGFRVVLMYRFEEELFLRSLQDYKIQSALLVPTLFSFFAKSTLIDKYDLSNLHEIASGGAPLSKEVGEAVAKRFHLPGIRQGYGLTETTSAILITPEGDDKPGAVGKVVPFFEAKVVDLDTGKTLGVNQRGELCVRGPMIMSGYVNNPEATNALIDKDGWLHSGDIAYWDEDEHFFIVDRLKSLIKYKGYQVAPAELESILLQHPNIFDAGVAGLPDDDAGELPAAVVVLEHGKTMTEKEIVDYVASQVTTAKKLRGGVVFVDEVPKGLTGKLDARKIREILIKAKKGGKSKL

In the case of `CC(CO)N1C(=O)[C@@H]2C3C(=O)OCCC=C[C@H]3OC23C=CCN(c2ccc(Cl)cc2)C(=O)[C@@H]13` (stereo not given in full), the composite z-score [1] is reported as -1.31 and 1.36, the composite z-score [2] is reported as -1.31 and -0.0543 and the composite z-score [3] is reported as 1.69 and 0.156. For the same compound, the composite z-score [4] was -0.697 and 0.363, the composite z-score [5] was -1.49 and 0.33 and the composite z-score [6] was -1.73 and -0.68. The z-score [7] was 0.931 and 0.848, the composite z-score (Lefty1) was -1.49 and 0.213 and the composite z-score [8] was -0.0757 and 0.684. For the same compound, the z-score [9] was -0.593 (inactive) and -0.731 (inactive).
For `C=CCN(C(=O)C(c1cccs1)N(C(=O)/C=C\C(=O)O)c1c(Cl)cccc1CO)C(C)(C)C` (stereo not given), the composite z-score [1] was 0.28 and -0.668, the composite z-score [2] was -1.4 and -1.02 and the composite z-score [3] was -0.513 and -0.619. For the same compound, the composite z-score [4] was -2.69 and -1.15, the composite z-score [5] was -1.48 and -1.81 and the composite z-score [6] was -2.01 and -2.33. The z-score [7] was 0.674 and 0.368, the composite z-score (Lefty1) was -1.96 and -2.54 and the composite z-score [8] was -0.543 and -1. The z-score [9] was -0.242 (inactive) and -0.42 (inactive).
With `CC(CO)N1C(=O)[C@@H]2C3C(=O)OCCC=C[C@H]3OC23C=CCN(c2ccc4ccccc4c2)C(=O)[C@@H]13` (stereo not given in full) the composite z-score [1] was 0.62 and 1.59, the composite z-score [2] was -0.203 and -0.362 and the composite z-score [3] was -0.192 and 0.525. For the same compound, the composite z-score [4] was -0.986 and -1.18, the composite z-score [5] was -0.0475 and -0.0413 and the composite z-score [6] was -1.53 and -0.879. The z-score [7] was 0.638 and 0.972, the composite z-score (Lefty1) was -0.0302 and -0.337 and the composite z-score [8] was -0.388 and 0.771. For the same compound, the z-score [9] was -0.618 (inactive) and -0.657 (inactive).
In the case of `O=c1n(-c2ccccc2)c(=O)n2n1CC[C@@H]1C(=NOC[C@@H](O)COCc3ccco3)[C@H]3O[C@H]3[C@@H](O)[C@@H]12`, the composite z-score [1] is reported as 0.196 and 1.9, the composite z-score [2] is reported as 0.0776 and -0.425 and the composite z-score [3] is reported as 0.828 and -0.367. For the same compound, the composite z-score [4] was -0.309 and -0.105, the composite z-score [5] was 1.15 and 0.461 and the composite z-score [6] was 1.02 and 0.96. For the same compound, the z-score [7] was -0.642 and -0.729, the composite z-score (Lefty1) was 1.43 and 0.459 and the composite z-score [8] was -0.392 and 0.0106. The z-score [9] was 0.0662 (inactive) and -0.214 (inactive).
`CCOC(=O)NN=C1C[C@@H](O)[C@@H](O)[C@@H]2[C@@H]3C(=O)N(Cc4ccccc4)C(=O)[C@@H]3CC[C@@H]12` gave a composite z-score [1] of 0.82, a composite z-score [2] of 0.561 and a composite z-score [3] of -0.118. The composite z-score [4] was 0.669, the composite z-score [5] was 0.408 and the composite z-score [6] was 0.371. For the same compound, the z-score [7] was -0.222, the composite z-score (Lefty1) was 0.665 and the composite z-score [8] was 0.0775. For the same compound, the z-score [9] was 0.66 (inactive).
With `C=CCN(CCCC)C(=O)C1N(C(C)(C)CO)C(=O)C2C(C(=O)O)C3C=CC21O3` (stereo not given) the composite z-score [1] was -0.767 and -0.57, the composite z-score [2] was -1.26 and -1.35 and the composite z-score [3] was -0.909 and -1.23. The composite z-score [4] was -4.07 and -1.59, the composite z-score [5] was -2.17 and -2.38 and the composite z-score [6] was -1.42 and -1.18. For the same compound, the z-score [7] was -0.628 and -0.501, the composite z-score (Lefty1) was -1.93 and -1.64 and the composite z-score [8] was -0.788 and -0.799. The z-score [9] was 1.12 (inactive) and 0.853 (inactive).
With `C=CCN(Cc1ccccc1)C(=O)C(c1cccs1)N(C(=O)/C=C\C(=O)O)c1ccc(CCO)cc1` (stereo not given) the composite z-score [1] was -1.02 and -0.261, the composite z-score [2] was 0.285 and -0.623 and the composite z-score [3] was -0.411 and -0.574. For the same compound, the composite z-score [4] was -1.94 and -2.45, the composite z-score [5] was -1.48 and -1.4 and the composite z-score [6] was -1.78 and -1.47. For the same compound, the z-score [7] was 0.579 and 0.559, the composite z-score (Lefty1) was -1.9 and -1.42 and the composite z-score [8] was -0.99 and -0.888. The z-score [9] was 0.666 (inactive) and 0.381 (inactive).
With `CC(CO)N1C(=O)[C@@H]2C3C(=O)OCCC=C[C@H]3OC23C=CCN(C(C)(C)C)C(=O)[C@@H]13` (stereo not given in full) the composite z-score [1] was -2.03 and 0.11, the composite z-score [2] was -1.08 and -0.0333 and the composite z-score [3] was -0.0802 and -0.371. The composite z-score [4] was -1.65 and -0.445, the composite z-score [5] was -1.1 and -0.0304 and the composite z-score [6] was -0.325 and -0.263. For the same compound, the z-score [7] was -0.619 and -0.394, the composite z-score (Lefty1) was -1.08 and 0.542 and the composite z-score [8] was -2.85 and 0.0101. For the same compound, the z-score [9] was -0.685 (inactive) and -0.146 (inactive).
With `CCN1C(=O)[C@H]2[C@H]3[C@H](O)[C@H](O)CC(=NOC[C@@H](O)COCc4ccco4)[C@@H]3CC[C@H]2C1=O` the composite z-score [1] was -0.48 and 2.77, the composite z-score [2] was -1.11 and -1.61 and the composite z-score [3] was -0.406 and -0.591. The composite z-score [4] was -0.852 and -0.943, the composite z-score [5] was 1.34 and -0.205 and the composite z-score [6] was 1.66 and -0.129. The z-score [7] was -0.254 and -1.57, the composite z-score (Lefty1) was 1.44 and 0.31 and the composite z-score [8] was -0.559 and -0.746. The z-score [9] was -0.0037 (inactive) and 0.33 (inactive).
For `CC(C)OC(=O)C=C1C[C@@H](c2ccccc2)O[C@@H](c2ccccc2)O1`, the composite z-score [1] was 0.871 and 1.47, the composite z-score [2] was 1.23 and 1.25 and the composite z-score [3] was 0.255 and 0.796. The composite z-score [4] was 0.977 and 0.962, the composite z-score [5] was 1.26 and 1.31 and the composite z-score [6] was 1.42 and 1.02. The z-score [7] was 1.55 and 0.229, the composite z-score (Lefty1) was 1.11 and 1.31 and the composite z-score [8] was 0.824 and 1.3. The z-score [9] was 0.992 (inactive) and -0.692 (inactive).
For `CCOC(=O)C[C@H]1[C@H](OC(=O)c2ccccc2-c2ccccc2)[C@@H](NC(=O)Cc2ccc(OC)cc2)c2cc(OCCCO)ccc2N1C(=O)Cc1ccc(OC)cc1`, the composite z-score [1] was -0.109 and -0.161, the composite z-score [2] was 0.8 and -0.925 and the composite z-score [3] was 0.14 and -0.217. For the same compound, the composite z-score [4] was 0.325 and 0.237, the composite z-score [5] was 0.214 and -0.173 and the composite z-score [6] was -0.0463 and -0.423. For the same compound, the z-score [7] was 1.91 and 0.598, the composite z-score (Lefty1) was 0.517 and -0.0509 and the composite z-score [8] was 0.484 and -0.261. The z-score [9] was -1 (inactive) and 0.591 (inactive).
Work on `CC(=O)OC[C@H]1O[C@H](C#CC(C)(C)C)C=C[C@@H]1OC(C)=O` yielded a composite z-score [1] of 0.726, a composite z-score [2] of 0.996 and a composite z-score [3] of 0.589. For the same compound, the composite z-score [4] was 0.979, the composite z-score [5] was 0.418 and the composite z-score [6] was 0.791. The z-score [7] was 0.707, the composite z-score (Lefty1) was 1.22 and the composite z-score [8] was 0.445. The z-score [9] was -1.22 (inactive).
With `CCCNC(=O)OC[C@H]1O[C@H](CCON=C(C)CCC(=O)OC[C@H]2O[C@H](C#Cc3ccccc3)C=C[C@@H]2Oc2ccc(C)cc2)C=C[C@@H]1Oc1ccc(OC)cc1` the composite z-score [1] was 0.0888, the composite z-score [2] was -0.216 and the composite z-score [3] was -0.17. The composite z-score [4] was -0.185, the composite z-score [5] was -0.437 and the composite z-score [6] was -0.251. The z-score [7] was -0.611, the composite z-score (Lefty1) was 0.0233 and the composite z-score [8] was -0.26. The z-score [9] was 1.41 (inactive).
In the case of `C=CCN(Cc1ccccc1)C(=O)C1N(CCCCCCO)C(=O)C2C(C(=O)O)C3C=CC21O3` (stereo not given), the composite z-score [1] is reported as 0.193 and -0.664, the composite z-score [2] is reported as -0.363 and -0.297 and the composite z-score [3] is reported as 0.0147 and -0.339. The composite z-score [4] was -0.923 and -1.99, the composite z-score [5] was -1.42 and -1.07 and the composite z-score [6] was -1.88 and -2.94. The z-score [7] was -0.38 and 0.344, the composite z-score (Lefty1) was -1.84 and -1.78 and the composite z-score [8] was -0.834 and -0.785. For the same compound, the z-score [9] was 1.01 (inactive) and 1.33 (inactive).
For `CCC[C@@H]1C[C@@]1(CCC)[C@@H](NC(=O)c1ccc(-c2ccccc2)cc1)c1cccc(Cl)c1`, the composite z-score [1] was -0.844 and 1.8, the composite z-score [2] was -0.817 and 0.53 and the composite z-score [3] was 0.589 and 0.541. The composite z-score [4] was -0.427 and 0.367, the composite z-score [5] was -0.0957 and 0.115 and the composite z-score [6] was -0.817 and -0.244. For the same compound, the z-score [7] was 0.122 and 1.45, the composite z-score (Lefty1) was -0.16 and -0.268 and the composite z-score [8] was -0.463 and 0.469. For the same compound, the z-score [9] was 1.01 (inactive) and 1.76 (inactive).
For `CCCCN1CC=CC23O[C@@H]4C=CCCOC(=O)C4[C@H]2C(=O)N(C(C)CO)[C@@H]3C1=O` (stereo not given in full), the composite z-score [1] was 2.27 and -0.329, the composite z-score [2] was -0.461 and -0.54 and the composite z-score [3] was -0.293 and -0.0655. For the same compound, the composite z-score [4] was -1.04 and -0.749, the composite z-score [5] was -0.546 and 0.101 and the composite z-score [6] was -0.579 and -0.63. The z-score [7] was -0.224 and -0.725, the composite z-score (Lefty1) was -0.222 and 0.172 and the composite z-score [8] was -0.558 and -0.281. For the same compound, the z-score [9] was -0.0385 (inactive) and -0.213 (inactive).

— PubChem BioAssay
